Measurements published in PubChem BioAssay (NCATS).
Records with an inconclusive call do not appear. Where a call stands in place of a potency, no number is given. Unmarked numbers belong to inactive results. Activity calls are given as the source filed them. Calls come from the whole dose curve; as a rule, active = well fitted inhibition curve with a large enough effect; inconclusive = small, poorly fitted or top-dose-only effect; inactive = no such curve, though single readings can be large or run the other way.

Columns and labels:
[1] = test system: Zika virus NS2B-NS3 protease (unlinked complex); assay: Primary screen GU Rhodamine qHTS for Zika virus inhibitors: Unlinked NS2B-NS3 protease assay (AID 1347159); note: nearly all actives have a fitted effect of over 60% in size
In short: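 A qHTS format was used, with compound concentrations ranging up to 114 microM. Each compound was preincubated with 25 nM NS2B-NS3 protease, and the substrate was then added at 1.5 microM. Curves were fitted with a 4-parameter Hill model.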

[2] = test system: Zika virus NS2B-NS3 protease (linked construct); assay: Primary screen NINDS Rhodamine qHTS for Zika virus inhibitors (AID 1347160); note: nearly all actives have a fitted effect of over 55% in size
In short: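 Kinetic fluorescence (Ex 480 nm, Em 540 nm) over 15 min with 1.5 microM Rhodamine110 peptide and 25 nM linked protease.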

Row | Compound | Potency [1] | Potency [2] | activity change, negative = inhibition [1] | activity change, negative = inhibition [2]
1 | C[C@@H](Nc1cc(NS(=O)(=O)N2CCC2)nc(SCc2cccc(F)c2F)n1)[C@@H](O)CO | inactive | inactive |  | 
2 | CC1CCC2C(C)(C)C(O)CCC2(C)C12Cc1c(O)cc3c(c1O2)C(N)=NC3 (centres undefined) | inactive | inactive |  | 
3 | Cc1coc2c1CC1OC1(C)CCC1OC1(C)C2 (centres undefined) | inactive | inactive |  | 
4 | CC(=O)O[C@@H]1[C@H](O[C@@H]2O[C@H](CO)[C@@H](O)[C@H](O)[C@H]2O)[C@@H](O[C@@H]2O[C@@H](C)[C@H](O)[C@@H](O[C@@H]3O[C@H](CO)[C@@H](O)[C@H](O)[C@H]3O)[C@H]2O)[C@H](OC(=O)C23CCC4(C)C(=CCC5C6(C)CC(O)C(O[C@@H]7O[C@H](C(=O)O)[C@@H](O)[C@H](O)[C@H]7O)C(C)(C(=O)O)C6CCC54C)C2CC(C)(C)CC3O)O[C@@H]1C (some centres undefined) |  |  | 7.44% [at 19.1 µM] | 3.1% [at 10.7 µM]
5 | CCOC(=O)c1ccnc(CNCC(=O)N(CC)CCN(C)C)c1 | inactive | inactive |  | 
6 | C=C1C(=O)O[C@H]2[C@H]1[C@@H](OC(=O)C(C)CO)C[C@@]1(C)[C@H](O)CCC(=O)[C@H]21 (some centres undefined) | inactive | inactive |  | 
7 | C/C=C(\C)C(=O)O[C@@H]1CC2[C@@H](CC=C3C[C@@H](O[C@H]4C[C@H](OC)[C@H](O[C@H]5C[C@H](OC)[C@H](O[C@H]6C[C@H](OC)[C@H](O[C@H]7C[C@@H](OC)[C@H](O[C@@H]8O[C@H](CO)[C@@H](O)[C@H](O)[C@H]8O)[C@@H](C)O7)[C@@H](C)O6)[C@@H](C)O5)[C@@H](C)O4)CC[C@@]32C)[C@@]2(O)CC[C@H](C(C)=O)[C@@]12C (some centres undefined) |  |  | 20.3% [at 19.1 µM] | 1.97% [at 10.7 µM]
